Assay results published in PubChem BioAssay (NCATS).
Results filed as inconclusive are left out. Calls of active or inactive are those of the source. The call rests on the fitted dose curve; in most records, active means well fitted inhibition curve with a large enough effect; inconclusive means small, poorly fitted or top-dose-only effect; inactive means no such curve, though single readings can be large or run the other way.

Test: qHTS for Inhibitors of the Aldehyde Dehydrogenase Family (ALDH1A2, ALDH1A3, ALDH2, ALDH3A1) (AID 2061307); further: nearly all actives have a fitted effect of over 50% in size; on Potency: test system not described further here
Details: ALDH inhibition qHTS; series mostly up to 50.3 µM
Potency means the concentration at half of the fitted maximal effect.

Potency, active:
Cc1c(P(=S)(c2ccccc2)c2ccccc2)[n+]2ccccc2n1C/C=C/c1ccc2ccccc2c1 3.55 µM
O=C(O)Cc1ccc(S(=O)(=O)N2CCCC2)s1 11.3 µM
O=C(N/N=C/c1ccc(Br)o1)c1cccc(F)c1 6.31 µM
O=C(Nc1ccc(S(=O)(=O)N2CCOCC2)cc1)c1ccc(CN2Cc3ccccc3C2)cc1 0.316 µM
O=C(CCCCc1cn(-c2cc3ccc(O)cc3oc2=O)nn1)NCCOCCOCCOc1ccc(-n2ncc3c2CCCC3NC(=O)c2ccccn2)cc1 (stereo not given) 2.82 µM
Cc1sc(NC(=O)Cc2ccc3c(c2)OCO3)nc1-c1ccc2c(c1)CCN2C(=O)c1cncn1C 7.94 µM
CSc1ccc(-c2csc(N3CCC(C(N)=O)CC3)n2)cc1 4 µM
O=C(c1ccc2ccccc2c1)c1no[n+]([O-])c1C(=O)c1ccc2ccccc2c1 5.04 µM
O=C(O)c1cc(-c2cccs2)nc2cc(Br)ccc12 10.1 µM
Cc1nc2cc(NS(=O)(=O)c3cc(C(=O)O)ccc3C)ccc2o1 12.6 µM
Cc1c(Cl)cccc1-n1c(CCC(=O)O)ccc1-c1cccs1 6.34 µM
CCN1C(=O)c2ccccc2S(=O)c2ccc(C(=O)NCc3cccc(-c4ccccc4)c3)cc21 (stereo not given) 22.5 µM
Cc1cc(Br)c2c(c1)/C(=C\C(=O)c1cccs1)C(=O)N2 2.52 µM

Potency, inactive:
COc1ccc(-n2nnc(-c3nc(-c4cccs4)no3)c2N)cc1OC
Cc1noc(C)c1-c1cncc(C(=O)NCc2cccnc2)c1
c1cc(NC2CNC2)nc(-c2cnc3ccccn23)c1
Cc1ccc(CNc2ncnc3c2oc2ccccc23)cc1
CCOc1ccc(CNC(=O)c2cnc3c(C)cccn3c2=O)cc1
CSc1cc2c(s1)c1cnn(Cc3cccc(N)c3)c(=O)c1n2C
COc1ccc(N2CCN(C(=O)c3cnc(N4CCCCC4)c4ccccc34)CC2)cc1
c1ccc(CCN(Cc2ccccc2)C2CCN(Cc3ccc4c(c3)OCCO4)CC2)cc1
O=C1c2ccccc2-c2nnc(-c3ccccc3Cl)cc21
COc1ccc(OC)c(NC(=O)c2cccc(Nc3ncccn3)c2)c1
CC(Sc1nc2nn(C3COC3)cc2c(=O)n1-c1ccccc1)c1ccccn1 (stereo not given)
O=C(NCCN1CCN(c2cccc(Cl)c2)CC1)Nc1ccccc1C(F)(F)F
CCc1ccc(NC(=O)Cn2c(=O)n(-c3ccccc3)c(=O)c3ccc(C(=O)NCc4ccc5c(c4)OCO5)cc32)cc1
C=CCn1c(Sc2ncc(C#N)cc2Cl)nnc1-c1ccccc1F
CCc1ccc(CNC(=O)c2cnc3c(C)cccn3c2=O)cc1
O=C(Nc1cc(S(=O)(=O)N2CCOCC2)ccc1N1CCCCC1)c1cc(-c2ccccn2)nc2ccccc12
N#Cc1ccc(NC(=O)Cn2cnc3ccccc3c2=O)cc1
CCOc1c(Cl)cc(CNc2ccc3[nH]c(=O)[nH]c3c2)cc1OC
CC(Sc1nc2nn(C3COC3)cc2c(=O)n1-c1ccccc1)c1ccccc1 (stereo not given)
OCCNc1nc(Nc2ccccc2O)nc(N2CCCC2)n1
Cc1nn(CC(=O)N2CCN(c3cccc(C(F)(F)F)c3)CC2)c(=O)c2cc3sccc3n12
CCN1CCN(C(=S)c2ccc([N+](=O)[O-])cc2)CC1
COc1cccc2cc(C(=O)Nc3ccc(C)cc3)c(=O)oc12
CC(C)Oc1ccccc1NC(=O)N1CCN(c2ccccc2)CC1
Cn1nc(-c2ccccc2)cc1C(=O)N[C@H](Cc1ccc2ccccc2c1)C(=O)O
CC1=C[C@@H](CNC(C)C)[C@H](C(C)C)C[C@H]1Cc1nnc(-c2ccncc2)o1
Cc1cc(SCc2sc(-c3ccc(F)cc3)nc2C)ccc1OCC(=O)O
